# Hit rate of the full screen: of about 52,000 compounds, about 4,300 (8.3%) were called active. For the sample, actives were picked, then their nearest neighbours and some compounds at random. Values without a mark were called inactive. Rule as the data show it: active = survival mostly below about 52% (no sharp cut-off); inactive = mostly above about 56%.
# System: DeltatarO mutant
# Test: S. aureus survival, RN4220 and DeltatarO strains – OD600, teichoic acid synthesis inhibitors, primary screen (AID 463173)
# Conditions: S. aureus RN4220 wild type/DeltatarO growth, OD600, 18 h, stronger effect = lower value, screened at 18.75 µg/mL (by protocol)
row,Structure (SMILES),survival
1,CCOc1ccc(CNC(=O)C2CCCN(S(=O)(=O)c3ccc4c(c3)CCCC(=O)N4)C2)cc1 (configuration not stated),75%
2,COc1ccc(CC(=O)NCC(c2ccc(Cl)cc2)N2CCOCC2)cc1 (configuration not stated),71%
3,CC(C)(C)c1ccc(C2Sc3ccccc3NC3=C2C(=O)c2ccccc23)cc1 (configuration not stated),98%
4,CC(CN)(NS(=O)(=O)c1ccccc1)c1ccccc1 (configuration not stated),84%
5,Cc1nc2ccc(NC(=O)C3CCCCC3)cc2c(=O)n1Cc1ccccc1,63%
6,CCCOc1ccc(C2c3c(oc4ccccc4c3=O)C(=O)N2c2nc(C)c(C(=O)OCC)s2)cc1 (configuration not stated),60%
7,O=c1[nH]c(SCc2c(F)cccc2Cl)nc2c1CCC2,74%
8,CCn1c(=O)c(C(=O)Nc2ccc(C(C)=O)cc2)nc2ccccc21,81%
9,Cc1ccc(CNC(=O)Cn2c(-c3cccs3)cc3cc(Cl)ccc32)cc1,79%
10,Cc1cc(C)c(C#N)c(NC2CCCCC2)n1,87%
11,O=S(=O)(c1ccc(Cl)cc1)N1CCC(c2ccncc2)CC1,73%
12,Cc1cccc2sc(N(CCN(C)C)C(=O)c3ccc4c(c3)OCCO4)nc12,119%
13,Oc1ccccc1-c1nc(/C=C/c2ccccc2Cl)nn1-c1ccccc1,14% (active)
14,CCCCN(Cc1ccco1)C(=O)c1cc2c(s1)-c1c(C)cccc1OC2,-2% (active)
15,Cc1c(C(=O)N2CCOCC2)oc2c1-c1nn(CC(=O)NCc3ccccc3)cc1CC2,79%
16,CCCN(CCC)CC(O)Cn1cc(/C=C/C(=O)c2ccc(OC)cc2)c2ccccc21 (configuration not stated),11% (active)
17,Nc1nc(=S)[nH]c2c1C1(CCCC1)Cc1ccccc1-2,99%
18,CC(C)=NNS(=O)(=O)c1ccc(N2CCCC2=O)cc1,71%
19,COc1ccccc1NC(=O)C1CCN(S(=O)(=O)c2cn(C)cn2)CC1,69%
20,COc1ccc(NC(=O)CN2C(=O)CCn3nc(-c4cccn4C)cc32)cc1Cl,83%
21,Cc1ccc(NC(=O)c2cccc3c(=O)c4c([nH]c23)CCCC4)c(C)c1,69%
22,Cn1nc(C(=O)Nc2ccc(F)c(Cl)c2)c2c1-c1ccccc1S(=O)(=O)C2,90%
23,COc1ccc(-c2noc(CNC(=O)c3ccccc3Br)n2)cc1,51%

row,Structure (SMILES),survival
1,CC(=O)N1c2ccccc2Sc2ccccc21,102%
2,Cc1ccc(C(=O)N2CCc3cc(CNC(=O)COc4ccccc4)ccc32)cc1,89%
3,N#CC(=C1CCN(Cc2ccccc2)CC1)c1ccccc1,85%
4,CCCOc1ccc(-c2nc3ccc(Br)cc3c(=O)o2)cc1,81%
5,CC(=O)c1ccc(NC(=O)C(Cc2ccccc2)NS(=O)(=O)c2ccc3c(c2)CCC(=O)N3)cc1 (configuration not stated),84%
6,CCOC(=O)c1ccc(-c2ccc(/C=C(\C#N)C(=O)Nc3ccc(C)cc3OC)o2)cc1,76%
7,O=C(Nc1c(C(=O)N2CCN(c3ccc(F)cc3)CC2)oc2ccccc12)c1ccco1,74%
8,CCOc1ccc(Br)cc1C1C(C(=O)OC)=C(C)NC2=C1C(=O)c1ccccc12 (configuration not stated),48%
9,Cc1ccc(C(=O)Nc2nc(-c3ccccc3)ns2)cc1,59%
10,CCc1ccccc1NC(=O)CSc1nnc(-c2ccccc2)c(-c2ccccc2)n1,88%
11,COc1cc(C(CC(=O)NCCC(C)C)N2Cc3ccccc3C2=O)cc(OC)c1OC (configuration not stated),94%
12,Cc1ccc2c(c1)C(c1ccc(F)cc1)N(C(=O)COc1ccc(Cl)cc1Cl)CC(=O)N2 (configuration not stated),45% (active)
13,COc1ccc(-c2nc3n(n2)C(c2ccccc2OC)C(C(=O)Nc2cccnc2)=C(C)N3)cc1 (configuration not stated),80%
14,Cc1cc(-c2ccc(C)c(S(=O)(=O)N(C)c3ccc(C)c(C)c3)c2)on1,86%
15,COc1cccc(Cn2nnc3c(=O)[nH]c(C4CCCN(C(=O)c5ccccc5Cl)C4)nc32)c1 (configuration not stated),80%
16,Cc1ccc(NC(=O)C(=O)c2cc(C)n(-c3ccc(F)cc3)c2C)cc1C,89%
17,COc1ccc2[nH]c(=O)c(CN(Cc3cccs3)S(=O)(=O)c3cccc4nsnc34)cc2c1,113%
18,COc1ccc(-c2cccc(NS(=O)(=O)c3cc(C)c(Cl)cc3C)c2)nn1,102%
19,COc1ccc(NC(=O)Cn2ncc3c(C)n(Cc4cccc(Cl)c4)c(C)c3c2=O)cc1,92%
20,Cc1cc2nnc(SCc3ccc(F)cc3)n2c2ccccc12,-1% (active)
21,Cc1cccc(NS(=O)(=O)c2nnc(NC(=O)C3CCCCC3)s2)c1,34% (active)
22,CCCN(C(=O)c1cn(C)c(=O)c2ccccc12)c1ccccc1C,79%
23,COC(=O)c1ccccc1NC(=O)Cn1c(=O)n(-c2ccc(Cl)cc2)c(=O)c2c(C)c(C)sc21,86%

row,Structure (SMILES),survival
1,CC(=O)c1nnn(-c2ccc(C)cc2Cl)c1C,65%
2,Cc1ccc2c(c1)-c1c(c(C(=O)NCCc3ccccc3)nn1C)CS2,37% (active)
3,COc1ccc(NC(=O)C(C)Sc2nc(C)cc(=O)[nH]2)cc1 (configuration not stated),101%
4,CCOc1ccc(OCC)c(NC(=O)C2CCN(S(=O)(=O)c3ccc(Br)s3)CC2)c1,80%
5,CCc1nnc2c(Nc3ccccc3Br)nc3ccccc3n12,93%
6,COc1ccc(CCNc2nc3cc(OC)c(OC)cc3c3nc(-c4ccccc4)nn23)cc1OC,93%
7,CC(C)C(=O)Nc1nnc(SCc2cc(=O)n3ccccc3n2)s1,86%
8,CCC(C(=O)Nc1cc(C)ccc1C)n1c(=O)c(C(F)(F)F)nc2ccccc21 (configuration not stated),102%
9,C=CCN(C(=O)c1ccc2c(c1)nnn2C)c1ccccc1,97%
10,Cc1ccc2[nH]c3c(=O)n(CC(=O)N(C)Cc4ccccc4)ncc3c2c1,-1% (active)
11,Cc1ccc(-c2cc(NC(=O)COc3ccc(Cl)c(C)c3)on2)cc1,86%
12,COc1ccc(-n2nnc(C(=O)Nc3ccccc3F)c2N)cc1,68%
13,O=C(N/N=C/c1ccco1)C1c2ccccc2Oc2ccccc21,96%
14,CCCn1c(=O)c2sccc2n2c(CCCC(=O)NCc3ccccc3)nnc12,83%
15,CC(=O)c1ccc(NC(=O)Cn2cnc3nc4c(cc3c2=O)CC(C)CC4)cc1 (configuration not stated),60%
16,Cc1ccc(NC(=O)CSc2nc3n[nH]c(C)c3c(=N)n2-c2ccccc2C)cc1C,77%
17,O=c1[nH]nc(SC(F)(F)C(F)(F)C(F)(F)F)c(=O)[nH]1,37% (active)
18,Cc1cccc(NC(=O)CSc2cn(CC(=O)N3CCOCC3)c3ccccc23)c1,82%
19,Cc1[nH]c2ccccc2c1C(c1ccccc1)c1ccc(Cl)s1 (configuration not stated),0% (active)
20,CCCCOc1ccc(C(=O)N2CC(=O)Nc3ccc(Br)cc3C2c2ccc(F)cc2)cc1 (configuration not stated),39% (active)
21,O=C(NCc1ccco1)c1ccc2c(c1)N(Cc1ccc(Cl)cc1)C(=O)c1ccccc1S2(=O)=O,89%
22,CCN1CCN(c2oc(-c3ccc(COc4ccc(OC)cc4)o3)nc2C#N)CC1,49% (active)
23,CC(C)c1ccc(OC(=O)c2cc(-c3ccc(Cl)cc3)on2)cc1,98%

row,Structure (SMILES),survival
1,O=C(CSc1nnc2scc(-c3ccccc3)n12)Nc1ccc(Cl)cc1,56%
2,Cc1ccc(CSc2nc3ccsc3c(=O)n2CCC(C)C)cc1,-5% (active)
3,Cc1ccc(OCCSc2nc3ccc(NC(=O)c4ccco4)cc3s2)cc1,84%
4,CCOc1cc(C(=O)Nc2ccncc2)cc(OCC)c1OCC,94%
5,Cc1cccc(OC(=O)c2cc(-c3ccc4c(c3)OCCO4)on2)c1,-2% (active)
6,COc1ccc(NCc2cc3cc4c(cc3n(CC(=O)Nc3ccc(C)cc3)c2=O)OCO4)cc1,67%
7,Cc1cc(C)n(-c2nc3cc(Cl)ccc3nc2N2CCN(c3cccc(C)c3C)CC2)n1,-6% (active)
8,Cc1ccc(C=C2C(=O)N(C)C(=O)N(C)C2=O)cc1,82%
9,COC(=O)c1ccc([C@@H]2Nc3c(OC)ccc(C)c3[C@@H]3C=CC[C@@H]32)cc1,49%
10,N#Cc1cccc(NC(=O)C2CCN(c3ncccn3)CC2)c1,66%
11,CCN(CC)c1ccc(NC(=O)CCS(=O)(=O)c2cccc3nsnc23)c(C)c1,44% (active)
12,CCN1C(=O)C2(c3ccccc31)c1c(oc3ccc(F)cc3c1=O)C(=O)N2CCCOC (configuration not stated),64%
13,CCc1ccc(NC(=O)Cn2c(=O)n(Cc3ccc(C)cc3)c(=O)c3cccnc32)cc1,88%
14,Cc1ccc(OCC(=O)Nc2cccc(-c3nc4ccccc4s3)c2)cc1,47% (active)
15,CC1CCCN(CNC(=O)c2ccccc2)C1 (configuration not stated),92%
16,Cc1nn(-c2ccccc2)c(-n2cccc2)c1C(=O)NCCc1ccc(Cl)cc1,4% (active)
17,Cc1ccc(OCc2ccc(-c3nc(C#N)c(NCc4ccccc4Cl)o3)o2)cc1,100%
18,CCC(=O)OC1=C(C(C)=O)N(Cc2ccccc2)S(=O)(=O)c2ccccc21,62%
19,CCOc1ccc(-n2c(SCC(=O)N3CCCCCC3)nc3c([nH]c4ccccc43)c2=O)cc1,106%
20,Cc1noc2ncnc(N3CCN(c4cccc(C(F)(F)F)c4)CC3)c12,71%
21,Cc1nn(S(=O)(=O)c2ccccc2)c(C)c1S(=O)(=O)N1CCC(C)CC1,72%
22,Cc1c(C(=O)OC2CCC(C)CC2)[nH]c2c1C(=O)CC(c1ccc(N(C)C)cc1)C2 (configuration not stated),68%
23,CCn1c(=O)c2cc(C(=O)N(CCCOC(C)C)Cc3ccco3)sc2c2ccccc21,8% (active)

# Reference: PubChem BioAssay AID463173 (ICCB-Longwood Screening Facility, Harvard Medical School, 2010)
